Results filed as inconclusive are left out. Unmarked numbers belong to inactive results. Calls follow the shape of the dose curve; as a rule, active = well fitted activation curve with a large enough effect; inconclusive = small, poorly fitted or top-dose-only effect; inactive = no such curve, though single readings can be large or run the other way.
Experiment: qHTS assay for re-activators of p53 using a Luc reporter: Hit Validation with no p53 Expressed; also: 0% is about no effect
Settings: p53-null cells, luciferase reporter counter-screen; series mostly up to 46.1 µM; activity change, positive = activation: at the top concentration
Method in brief: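 Counter-screen of primary hits in a cell line not transfected with p53, in Opti-MEM with 10% FBS; compounds at several concentrations (10 mM stock, 1:5; top 46.1 µM in well), 24 h at 37 deg C, 5% CO2. Luminescence read after 10 min with Amplite reagent.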

With `CCOC(=O)c1ccc(N2Cc3ccccc3C2=NC(=O)c2cccs2)cc1` as the compound, how does the “activity change, positive = activation” value read?
The value was 40.9%.

For `O=C(NCCCNC1CCCCC1)c1ccc(/C=N/O)nc1`, which “activity change, positive = activation” value is on record?
The value was 16.6%.

For `Cc1cc2[nH]c3ccccc3c2c(C)n1`, which “activity change, positive = activation” value is on record?
Its value is -28.9%.

For `Brc1c(CSc2nc3ccccc3s2)nc2ncccn12`, which “activity change, positive = activation” value is on record?
Its value is 60.7%.

With `Cc1ccc(C(=O)c2c3ccc([N+](=O)[O-])cc3[n+]([O-])n2CCCN)cc1` as the compound, how does the “activity change, positive = activation” value read?
Its value is -18%.

Which “activity change, positive = activation” value does the source give for `Cc1ccc(NC(=O)c2ccc(OC(=O)C(C)Oc3ccc(Cl)cc3C)cc2)cc1` (centres undefined) here?
Its value is 26.8%.

Which “activity change, positive = activation” value does the source give for `COc1cc(NC(=O)CSCc2ccc(Cl)cc2)c(C(=O)O)cc1OC` here?
The value was -44%.

Which “activity change, positive = activation” value does the source give for `Cc1ccc(N2C(=O)c3ccccc3C2C(=O)c2cc(C)ccc2O)cc1` (centres undefined) here?
The value was -38.5%.

With `O=C(NCc1ccc(-c2nc3ccccc3s2)cc1)c1cc2ccccc2o1` as the compound, how does the “activity change, positive = activation” value read?
Its value is 17.4%.

Which “activity change, positive = activation” value does the source give for `Cc1cc(C)c2nc(NNC(=O)c3ccc(S(=O)(=O)N4CCCC(C)C4)cc3)sc2c1` (centres undefined) here?
Its value is 0.359%.

Which “activity change, positive = activation” value does the source give for `O=C(Nc1ncc(Cc2ccccc2)s1)c1cccs1` here?
Its value is 50.1%.

Which “activity change, positive = activation” value does the source give for `COc1ccc(NC(=O)COC(=O)C23CC4CC(CC(O)(C4)C2)C3)cc1Cl` here?
Its value is -41.7%.

With `O=C(C1CCCN1S(=O)(=O)c1ccc(Cl)cc1)N1CCOCC1` (centres undefined) as the compound, how does the “activity change, positive = activation” value read?
The value was 156%.

Which “activity change, positive = activation” value does the source give for `Cc1nn(-c2ccccc2)c(/N=C/c2ccccc2O)c1-c1ccccc1` here?
The value was -56.3%.

For `COCCCNC(=O)Nc1ccc(Br)cc1Cl`, which “activity change, positive = activation” value is on record?
The value was -16.6%.

With `Cc1cccc2nc(CNc3ccc(F)cc3)cn12` as the compound, how does the “activity change, positive = activation” value read?
Its value is -5.96%.

With `Cc1cc(C)c2nc(NNC(=O)c3ccc(S(=O)(=O)N4CCc5ccccc5C4)cc3)sc2c1` as the compound, how does the “activity change, positive = activation” value read?
The value was 68.3%.

With `C=CCSC1=N/C(=C\c2cc(OCC)c(OC(C)=O)c([N+](=O)[O-])c2)C(=O)S1` as the compound, how does the “activity change, positive = activation” value read?
Its value is -60.9%.

With `C/C(Cn1nnc([N+](=O)[O-])n1)=N\NC(=O)c1ccc(C)cc1` as the compound, how does the “activity change, positive = activation” value read?
The value was -4.96%.

For `CC(C)(C)OC(=O)N1CCC(C(=O)Nc2ccc3c(c2)CCC3)CC1`, which “activity change, positive = activation” value is on record?
The value was 46.9%.

With `CC(C)CNC(=S)Nc1ccc(Oc2ccccc2)cc1` as the compound, how does the “activity change, positive = activation” value read?
Its value is 48.1%.

With `Cc1ccccc1S(=O)(=O)Nc1nc2ccccc2nc1N1CCc2ccccc2C1` as the compound, how does the “activity change, positive = activation” value read?
The value was 50.8%.

For `O=C(/C=C/c1cnc2ccccc2n1)NC12CC3CC(CC(C3)C1)C2`, which “activity change, positive = activation” value is on record?
Its value is 76.4%.

With `COC(=O)c1ccc(-c2nc(-c3cccs3)no2)cc1` as the compound, how does the “activity change, positive = activation” value read?
Its value is -36%.

For `O=C(Nc1ccc2c(c1)OCO2)c1cc(Cl)ccn1`, which “activity change, positive = activation” value is on record?
The value was -33%.

With `c1ccc2cc3c(NCCN4CCOCC4)ccnc3cc2c1` as the compound, how does the “activity change, positive = activation” value read?
Its value is -48.5%.

For `CC1(C)CC(=O)CC(=O)/C1=N\Nc1c(Cl)cc(Cl)cc1Cl`, which “activity change, positive = activation” value is on record?
The value was -30.2%.

For `O=c1sc(/C=N/Nc2ccccc2)c(Cl)n1Cc1ccccc1`, which “activity change, positive = activation” value is on record?
Its value is -13.4%.

For `c1ccc(-n2ncc3c(N4CCCCC4)ncnc32)cc1`, which “activity change, positive = activation” value is on record?
The value was -18.3%.

Which “activity change, positive = activation” value does the source give for `O=C(Nc1cccnc1Cl)c1cc(-c2ccccc2O)on1` here?
The value was 49%.

For `C=CCn1c(P(C)(=O)O)nc2ccccc21`, which “activity change, positive = activation” value is on record?
The value was 36%.

With `COCCn1c(C)cc(C(=O)COc2ccc(N(C)S(=O)(=O)c3ccc(C)cc3)cc2)c1C` as the compound, how does the “activity change, positive = activation” value read?
Its value is -1.71%.

Which “activity change, positive = activation” value does the source give for `COc1ccc(CCC(=O)Nc2ccc(-c3noc(-c4ccc(OC)c(OC)c4)n3)cc2)cc1` here?
Its value is 10.6%.

Which “activity change, positive = activation” value does the source give for `CC(=O)N1CCN(C(=O)COC(=O)COc2c(C)cc(C)cc2C)CC1` here?
Its value is 34.5%.

Which “activity change, positive = activation” value does the source give for `COc1ccccc1-c1c(C)nn2c(C)c(C(C)=O)cnc12` here?
The value was -26.5%.

Which “activity change, positive = activation” value does the source give for `OC1(C2(O)CC(c3ccccc3)ON2)CCCCC1` (centres undefined) here?
Its value is 33.1%.

With `Cc1ccc2c(c1)CCCN2C(=O)Nc1ccc2c(c1)OCO2` as the compound, how does the “activity change, positive = activation” value read?
The value was -5.86%.

Which “activity change, positive = activation” value does the source give for `C/C(=N\NC(=O)c1cccc(Br)c1)c1ccccn1` here?
The value was 147%.

For `O=C(COc1ccc(F)cc1Cl)NC1CCCCCC1`, which “activity change, positive = activation” value is on record?
The value was 87.9%.

From PubChem BioAssay AID624331 (National Center for Advancing Translational Sciences (NCATS), 2012)
